Rows were chosen to be rich in hits. Some 12% of all compounds tested hit in one or more screens of this group.
PLK1 PBD inh: inhibitors of human PLK1 polo-box domain binding; P53350; Plk1 PBD binding of FITC phosphopeptide, fluorescence polarization; Potency, µM, without a hit: max response, negative = inhibition, usual class: inhibitors; 360,000 compounds, 2.8% hits; note: series mostly up to about 57 µM; % is set by controls: 0 for no effect and ±100 for the full control effect; nearly all actives have a fitted effect of over 65% in size
BAZ2B inh: blocks human BAZ2B; AlphaScreen BAZ2B-H3K14Ac peptide displacement; 360,000 compounds, 4.4% hits; Q9UIF8; AID 504333; Potency, µM (top dose mostly 114 µM), for the others: at the top dose activity change, negative = inhibition, hits mostly inhibitors; note: % is set by controls: 0 for no effect and ±100 for the full control effect; nearly all actives have a fitted effect of over 60% in size
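AlphaScreen displacement: compounds (up to 110uM) incubated 30 min at room temperature with a preformed 50 nM BAZ2B/50 nM biotinylated H3K14Ac peptide complex in PBS pH 7.4 with Tween-20. Donor and acceptor beads at 10 ug/mL final added, 20 min light-protected before reading.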
JMJD2A Tudor: JMJD2A Tudor domain (human) inhibition; 390,000 compounds, 4.4% hits; AlphaScreen JMJD2A-Tudor / H3K4me3 peptide binding; Potency, µM (doses to about 114 µM), for the others: at the top dose activity change, negative = inhibition, actives largely listed as inhibitors; note: % is set by controls: 0 for no effect and ±100 for the full control effect; nearly all actives have a fitted effect of over 50% in size
G9a block: G9a (human) methyltransferase inhibition | Q96KQ7 | G9a H3K9 monomethylation, AlphaScreen, 2 h | Potency, µM (series often up to 102 µM), inactives show at the top dose activity, negative = inhibition, hits mostly inhibitors | 350,000 compounds, 8.8% hits | AID 504332; note: % is set by controls: 0 for no effect and ±100 for the full control effect; nearly all actives have a fitted effect of over 75% in size
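G9a (20 nM) was preincubated 15 min with compound, then reacted 2 h at room temperature with 500 nM biotin-H3K9 peptide and 20 µM SAM. Monomethyl-H3K9 detected by AlphaScreen using anti-H3K9me1 antibody.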
Sfp PPTase inh: blocks B. subtilis Sfp PPTase activity | Biochemical Sfp PPTase activity, qHTS | Potency, µM, for the others: largest response in the series, negative = inhibition, actives largely listed as inhibitors | 310,000 compounds, 3.5% hits | AID 1490;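 note: the enzyme is Sfp with the accession as filed and its product quenches rhodamine fluorescence; 0% = enzyme reaction without inhibitor and -100% = no enzyme wells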
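Compounds were incubated with enzyme (final 15 nM) for 15 min at room temperature before substrate addition started the reaction. Fluorescence at 525 nm excitation, 598 nm emission was recorded immediately and after 30 minutes.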
HP1b binding inh: HP1-beta chromodomain-methylated histone interaction inhibition. AlphaScreen HP1-beta / biotin-H3K9me3 peptide binding. 390,000 compounds, 0.56% hits. Potency, µM (top dose mostly 114 µM), for inactives: at the top dose activity change, negative = inhibition, usual class: inhibitors. P83916; note: nearly all actives have a fitted effect of over 70% in size
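HP1-beta protein (50 nM final) preincubated 30 min at room temperature with biotinylated H3(1-18)K9me3 peptide (50 nM) in PBS pH 7.4, 0.01% Tween-20, then compound added for 30 min. AlphaScreen streptavidin donor/nickel chelate acceptor beads (10 ug/mL final), 30 min dark, luminescence read.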
Numbers without * were called inactive; ? = inconclusive; · = not tested or not shown; [ ] = remark or other dose. Calls come from the whole dose curve; as a rule, active = well fitted curve in the direction sought with a large enough effect; inconclusive = small, poorly fitted or top-dose-only effect, or another doubt; inactive = no such curve, though single readings can be large; an effect the other way counts as inactive or inconclusive. Potency is the fitted concentration of half-maximal effect.

SMILES | PLK1 PBD inh | BAZ2B inh | JMJD2A Tudor | G9a block | Sfp PPTase inh | HP1b binding inh
CC(C)CCNC(=O)C1CCN(S(=O)(=O)c2ccc3nc4c(c(C(=O)O)c3c2)CCCCC4)CC1 | -8% | -20% | -5% | -9% | 20% | 31%
NC(=O)NC(=O)CC1S/C(=N/N=C2\CSC(=O)N2)NC1=O (stereo unspecified) | 0% | 3.2µM* | 8.9µM* | 0.79µM* | 11µM* | 48%
O=C(CCN1C(=O)/C(=C/c2ccco2)SC1=S)Nc1ccc(C(=O)O)c(O)c1 | 12µM* | 45µM* | 50µM* | 22µM* | 56µM* | 50µM*
Cc1c2c(nc3ccccc13)OCC2 | -11% | 24% | -17% | 79µM* | -24% | 8%
COc1ccccc1N1CCN(C(=O)CC(NC(=O)c2ccccc2Cl)c2ccccc2)CC1 (stereo unspecified) | -3% | 6% | -8% | 45µM* | · | 27%
CCCn1c2c(c(O)c(C(=O)Nc3nc4ccccc4s3)c1=O)CCCC2 | -2% | -4% | 3% | -9%[12.7 µM] | 11% | 38%
COc1ccc(CN(C(=O)COc2ccccc2)c2ccccc2C(=O)O)cc1 | -1% | -7% | 3% | -3% | 34% | 15%[57 µM]
COc1ccc(-c2nc3c(c(SCC(=O)N4CCOCC4)n2)Cc2c(CO)cnc(C)c2O3)cc1 | -17% | 12% | -35% | 88%[59 µM] | 36% | 10%
COc1ccc(-c2cnnc(N/N=C/c3ccc(O)c(O)c3)n2)cc1 | -8% | 45µM* | 40µM* | -8% | -25% | -33%
CCOC(=O)C1CCCN(C(=O)CCc2nnc(-c3ccc(C(C)=O)s3)o2)C1 (stereo unspecified) | -21% | 21%[57.1 µM] | -15% | 35µM* | -1% | 46%
O=C1c2ccccc2C(=O)N1CN(C(=O)COc1ccccc1)c1ccccc1 | -7% | 5% | -13% | 1%[59 µM] | 9% | 34%
CN1C(=O)/C(=C\c2ccc(N(C)C)cc2)OC1=S | -10% | 11% | 25µM* | 77% | 15% | 13%
Cc1c(CCC(=O)O)c(=O)oc2c(C)c3occ(-c4ccc(Br)cc4)c3cc12 | 27µM* | 56µM* | ? | 45µM* | -21% | ?
CC(C)OC(=O)c1c(NS(=O)(=O)c2ccccc2)sc2c1CCCC2 | 2.7µM* | 5% | ? | -5%[59 µM] | -15% | -15%
Cc1cccc(CNC(=O)c2ccc3oc(=O)n(Cc4ccccc4)c3c2)c1 | · | 2% | 13% | 9%[12.7 µM] | · | 43%
COc1ccc2[nH]cc(CCNc3cc(-c4ccccc4C(F)(F)F)ncn3)c2c1 | · | · | · | · | 79µM* | ·
CCC(OC(=O)c1cccs1)C(=O)NCc1ccc2c(c1)OCO2 (stereo unspecified) | -1% | -5% | 100µM* | 14%[12.7 µM] | 5% | 11%
CCOC(=O)C1CCN(C(=O)c2cc(COc3ccc(F)cc3F)on2)CC1 | 5% | 5% | -2% | 59% | 1% | 47%
CO[C@H]1CN(C)C(=O)c2cc(NC(=O)c3ccccc3)ccc2OC[C@H](C)NC[C@@H]1C | -8% | · | · | · | · | ·
Cc1ccc(-c2nnn(CC(=O)N(CC(=O)NCc3ccccc3)c3cccc(C)c3C)n2)o1 | -3% | ? | -31% | 3.5µM* | 25µM* | 2%
COc1ccccc1NC(=O)/C(C#N)=C/c1cc([N+](=O)[O-])ccc1N1CCCC1 | 11µM* | 9% | -9% | -5%[59 µM] | 7% | 38%
O=C(CSc1nnc(-c2cccnc2)n1-c1ccccc1)N1CCN(c2ccc(F)cc2)CC1 | -12% | -9% | -13% | ? | -7% | 28%
COc1ccc(C(=O)c2ccccc2O)c(O)c1 | -2% | 6% | -16% | 0%[59 µM] | -4% | 37%
CCOc1ccc(C(=O)Cc2ccccc2)cc1 | -4% | · | 10% | · | · | 62%
CCN(CC)S(=O)(=O)c1cc(-c2nnc(Nc3ccc(OC)c(C(N)=O)c3)c3ccccc23)ccc1C | · | -15% | -22% | -4%[59 µM] | · | 17%
SMILES | PLK1 PBD inh | BAZ2B inh | JMJD2A Tudor | G9a block | Sfp PPTase inh | HP1b binding inh
O=C(Nc1ccc(N2CCCC2)cc1)C(c1ccccc1)c1ccccc1 | -1% | ? | ? | 32µM* | 50µM* | -13%
CCCCOC(=O)c1cccc(NC(=O)/C=C/c2ccccc2Cl)c1 | · | 15% | -12% | -3%[59 µM] | · | 26%
Cc1oc(-c2cccc(Cl)c2)nc1CN1CCC(C(=O)NC(C)c2ccccc2)CC1 (stereo unspecified) | · | -26% | -15% | -3%[59 µM] | · | 23%
O=C(O)CC/C(=C\c1ccc(Cl)c([N+](=O)[O-])c1)c1nc2ccccc2s1 | -29% | -39% | -25% | -48% | -14% | 19%
Cc1cccc(CNC(=O)CCn2c(=O)c3cccn3c3ccc(F)cc32)c1 | · | -3% | 5% | 10%[59 µM] | · | 50%
O=C(O)c1ccccc1-c1cn2cc(Cl)ccc2n1 | -10% | -17% | -16% | 26% | 7% | 17%
CCCCN1CC(=O)N2[C@@H]3c4cc(OC)ccc4OC[C@@H]3[C@H](C(=O)OCC)[C@]2(C)C1=O | 24µM* | · | ? | · | · | 18%
O=C(NCC1CCCO1)C(=O)N/N=C/c1ccc(OCc2ccccc2Cl)cc1 (stereo unspecified) | ? | · | 45µM* | · | · | 3%
O=C(COc1ccc2ccccc2c1)N/N=C/C1CC=CCC1 (stereo unspecified) | -4% | -2% | -14% | -12% | 5% | 39%
COc1ccc(C2CC(c3ccccc3)Oc3cc(OC)ccc32)cc1 (stereo unspecified) | · | · | 40µM* | · | ? | ?
COc1cc(CNc2cccc3[nH]c(C(F)(F)F)nc23)cc(OC)c1 | 27µM* | ? | 50µM* | 40µM* | -18% | 28%
Cc1cc(C)c2nc(-c3ccccn3)cc(C(=O)Nc3ccc(S(=O)(=O)Nc4cc(C)on4)cc3)c2c1 | 21µM* | 50µM* | 50µM* | -9%[0.501 µM] | ? | -8%
O=C1NC[C@H](CCCCN2C[C@H](Cc3ccccc3)N(CCC3CCCCC3)C(=O)C2=O)N(CCc2ccccc2)C1=O | -2% | · | · | · | · | ·
Cc1ccc(NC(=S)Nc2ccc3cn[nH]c3c2)cc1C | -6% | 3% | -18% | ? | -12% | 20%
CCn1nnc(NC(=O)C(c2ccccc2)c2ccccc2)n1 | -10% | 5% | 4% | 7% | 8% | 12%
N#CC(c1ccccc1)N(CCCCl)C(=O)c1ccccc1 (stereo unspecified) | -28% | 5% | 3% | 45µM* | -3% | 63%
O=C(Nc1ccc(F)c(Cl)c1)C1CCN(S(=O)(=O)c2ccc3[nH]c(=O)ccc3c2)CC1 | · | 5% | -1% | 1%[59 µM] | · | 24%[57 µM]
Cc1ccc(OCc2nnc(SCC(=O)Nc3ccccc3C(C)C)o2)cc1 | · | 3% | -7% | 12%[59 µM] | · | 17%
COc1ccc2[nH]c3c(=O)n(CCCCC(=O)N4CCC(C(N)=O)CC4)c(=S)[nH]c3c2c1 | -9% | -9% | 3.5µM* | ? | -21% | 26%
O=C(NCCCO)/C(=C\c1ccco1)NC(=O)c1ccc(Br)o1 | -3% | -2% | -12% | 28µM* | -7% | 32%
CC(=O)Nc1sc(N/N=C\c2cccc(Cl)c2)nc1-c1cccs1 | ? | -32% | ? | 10µM* | -4% | ?

Bioassay records deposited in PubChem by National Center for Advancing Translational Sciences (NCATS).
